# Test results taken from ChEMBL document CHEMBL1961873, “Compounds: GSK PKIS; Assays: Nanosyn kinase panel” (2012).
# Biological target: Ribosomal protein S6 kinase alpha-6 (Homo sapiens) (UniProt Q9UK32)
# Settings: at 0.1 µM
# 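Further: reported value is the mean inhibition of RSK4, from the GSK PKIS kinase inhibitor screen.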
# Chain of Ribosomal protein S6 kinase alpha-6 (Homo sapiens) (Q9UK32 whole entry): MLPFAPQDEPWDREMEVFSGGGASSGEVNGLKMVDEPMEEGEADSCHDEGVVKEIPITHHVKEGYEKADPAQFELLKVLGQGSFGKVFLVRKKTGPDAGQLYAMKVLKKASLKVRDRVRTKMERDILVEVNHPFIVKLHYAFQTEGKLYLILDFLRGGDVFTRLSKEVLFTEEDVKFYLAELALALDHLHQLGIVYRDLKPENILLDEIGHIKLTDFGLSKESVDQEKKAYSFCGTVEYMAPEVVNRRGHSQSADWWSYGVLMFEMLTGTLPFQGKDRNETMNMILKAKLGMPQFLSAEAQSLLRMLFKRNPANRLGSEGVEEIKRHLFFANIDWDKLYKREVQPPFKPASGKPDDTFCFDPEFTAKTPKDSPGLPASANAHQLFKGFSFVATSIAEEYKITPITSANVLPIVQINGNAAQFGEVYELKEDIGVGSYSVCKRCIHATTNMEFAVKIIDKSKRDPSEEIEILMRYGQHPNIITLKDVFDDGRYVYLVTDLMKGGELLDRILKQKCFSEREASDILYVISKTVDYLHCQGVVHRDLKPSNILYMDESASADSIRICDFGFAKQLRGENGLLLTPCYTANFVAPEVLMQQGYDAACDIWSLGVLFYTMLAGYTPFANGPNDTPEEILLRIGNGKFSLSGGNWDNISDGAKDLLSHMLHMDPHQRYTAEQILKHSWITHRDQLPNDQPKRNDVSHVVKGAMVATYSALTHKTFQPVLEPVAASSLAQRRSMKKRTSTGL
row,Compound,inhibition
1,COc1cc(/C=N/Nc2ncnc3[nH]ncc23)ccc1O,2.97%
2,CS(=O)(=O)CCNCc1coc(-c2ccc3ncnc(Nc4ccc(OCc5ccccc5)cc4)c3c2)c1,2.43%
3,Cc1cccc2c1NC(=O)/C2=N\Nc1ccc(S(N)(=O)=O)cc1,1.43%
4,c1ccc(-c2nc3n(c2-c2ccc4c(c2)OCO4)CCC3)nc1,1.28%
5,COc1cc(Nc2nccc(Nc3ccc4c(C)n[nH]c4c3)n2)cc(OC)c1OC,1.26%
6,COc1ccc(-c2cc3c(N)ncnc3o2)cc1,-0.28%
7,COc1ccc(-c2nn3ncccc3c2-c2ccnc(Nc3ccc4c(c3)OCCO4)n2)cc1,0.7%
8,CCn1c(-c2nonc2N)nc2c(C#CC(C)(C)O)nc(OC[C@H](N)c3ccccc3)cc21,1.53%
9,Clc1ccc(-c2nn3ncccc3c2-c2ccnc(Nc3ccccc3)n2)cc1,0.64%
10,CN1CCC(n2cnc(-c3ccc(F)cc3)c2-c2ccnc(Nc3ccccc3)n2)CC1,3.17%
11,CNC(=O)c1cc(-c2ccc(F)cc2)cc(-c2ccc(S(=O)(=O)N3CCCC3)cc2)c1N,0.1%
12,COc1cc2c(cc1Nc1nc(Nc3ccsc3C(N)=O)c3cc[nH]c3n1)N(C(=O)CN(C)C)CCC2(C)C,11.5%
13,CCN(CC)S(=O)(=O)c1ccc(OC)c(Nc2ncc(-c3ccccc3)o2)c1,1.64%
14,CCn1c(-c2nonc2N)nc2ccccc21,1.71%
15,NC(=O)c1sc(-n2cnc3ccc(C(F)(F)F)cc32)cc1OCc1ccccc1Br,0.36%
16,CNC(=O)c1cncc(/C=C/c2ccccc2Cl)c1,0.95%
17,COc1ccc(-c2oc3ncnc(N)c3c2-c2ccc(NC(=O)Nc3cc(C(F)(F)F)ccc3F)cc2)cc1,0.74%

row,Compound,inhibition
1,COC(=O)Nc1nc2ccc(S(=O)(=O)c3ccc(NC(=O)Nc4cc(C(F)(F)F)ccc4F)cc3)cc2[nH]1,0.08%
2,Cc1cccc(Nc2ncc(-c3ccccc3)o2)c1,1.32%
3,NS(=O)(=O)c1ccc(Nc2ncc(-c3ccccc3)o2)cc1,1.15%
4,COc1cc(N2CCN(C(C)C)CC2)ccc1Nc1nc(Nc2ccc(F)cc2C(N)=O)c2cc[nH]c2n1,14.5%
5,COc1ccc2[nH]c3c4[nH]c5ccc(OC)cc5c4c4c(c3c2c1)C(=O)NC4=O,58.2%
6,CCn1c(-c2nonc2N)nc2c(C#CC(C)(C)O)ncc(OC3CCNCC3)c21,1.98%
7,CNC(=O)c1cccc(C#Cc2cncnc2Nc2ccc(OCc3cccc(F)c3)c(Cl)c2)c1,-0.53%
8,CCCN(CCS(C)(=O)=O)Cc1ccc(-c2ccc3ncnc(Nc4ccc(OCc5cccc(F)c5)c(Cl)c4)c3c2)o1,1.43%
9,N#Cc1c(NC(=O)CN2CCOCC2)sc2c1CCCC2,1.4%
10,N#Cc1c(NC(=O)c2ccc(F)cc2)sc2c1CCCC2,-0.96%
11,COc1ccc(CNC(=O)c2ccc(-c3cc(-c4nnc(C)o4)ccc3C)cc2)cc1,0.98%
12,CN1CCC(n2cnc(-c3ccc(F)cc3)c2-c2ccnc(N)n2)CC1,1.08%
13,O=C(Nc1n[nH]c2cc(-c3ccc(F)cc3)ccc12)C1CC1,1.52%
14,CC1=C(C(=O)Nc2cc(Cl)c3[nH]ncc3c2)C(c2ccc(C(F)(F)F)cc2)CC(=O)N1 (stereo not drawn),7.7%
15,CCN1CCC(CC(=O)Nc2n[nH]c3nnc(-c4cccc(F)c4F)cc23)CC1,1.84%
16,CC(C)COC(=O)c1ccc2c(c1)/C(=C/Nc1ccc(S(N)(=O)=O)cc1)C(=O)N2,4.96%
